Source: PubChem BioAssay
The source made the active and inactive calls.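 How the source made its calls: active means visual image review flags a hit and inhibition of aggregation exceeds 20%; inconclusive means visual hit but inhibition at or below 20%; inactive means no hit on visual image review.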

assay: inhibitors of mutant huntingtin aggregation, primary screen, imaging, exon1htt(103Q)mCFP cells, high-content imaging (AID 483); settings: exon1htt(103Q)mCFP cell line, aggregate imaging, at 2 µM; inhibition of aggregation: stronger effect = higher value; nuclei count: measured here: cell count, toxicity;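 further: compound exposure lasted 3 days before fixation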;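 on nuclei count: percent of the per-plate median nuclei count of sample wells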

SMILES | inhibition of aggregation | nuclei count [%]
Cc1nc2c(-c3ccc(F)cc3)c(C)nn2c(C)c1CCC(=O)NC(C)CCc1ccco1 (stereo not drawn) | -37.7% (inactive) | 99.5
CCOC(=O)N1CCC(NC(=O)CSCc2nc(-c3cccc(OC)c3)oc2C)CC1 | -9% (inactive) | 94.6
Cn1c(=O)[nH]c(=O)c2c1nc(NC1CCCCC1)n2CC(=O)NC1CCCCC1 | 12.1% (inactive) | 90.9
O=S(=O)(Nc1ccc(Cc2ccncc2)cc1)N1CCCC1 | -0.2% (inactive) | 111
CCOc1ccc2nc(NC(=O)CSc3nnnn3C3CCCCC3)sc2c1 | -8% (inactive) | 108
COc1ccccc1OCCCCNCCO | -4.6% (inactive) | 103
Cc1cccc(-n2ncc3c(NCCCO)ncnc32)c1 | -32% (inactive) | 101
COc1cc(NC(=O)Nc2cccc(Cl)c2)c(OC)cc1NC(=O)CN1CCCCC1 | 1% (inactive) | 126
CCOC(=O)N1CCN(C(=O)c2n[nH]c(=O)c3ccccc23)CC1 | -7.2% (inactive) | 107
C=CCN1C(=O)C2(C(C#N)=C(N)Oc3n[nH]c(CCC)c32)c2ccccc21 (stereo not drawn) | -32.8% (inactive) | 95.3
CCOc1ccc2[nH]c(=O)c(C(c3nnnn3CC3CCCO3)N3CCc4ccccc4C3)cc2c1 (stereo not drawn) | 3.6% (inactive) | 69
Cn1c(Cc2ccccc2)nnc1SCC(=O)N1CCOCC1 | -33% (inactive) | 103
CC1=C(C(=O)OC2CCCCC2)C(c2ccc(C)o2)C2=C(CC(C)(C)CC2=O)N1 (stereo not drawn) | 3.3% (inactive) | 122
O=S(=O)(NC1CCCCC1NS(=O)(=O)c1ccc(F)cc1)c1ccc(F)cc1 (stereo not drawn) | -1.8% (inactive) | 101
CCOC(=O)c1ccc(NC(=O)Cn2cc3c(n2)CCC(C)C3)cc1 (stereo not drawn) | -28.2% (inactive) | 91.4
O=C(O)C1CC(=O)N(CCOc2ccccc2)C1 (stereo not drawn) | 10.8% (inactive) | 86.7
COC(=O)c1ccc(NC(=O)C(C)N2C(=O)c3ccccc3C2=O)cc1 (stereo not drawn) | -7.5% (inactive) | 103
COc1ccc(N2CCN(C(=O)COc3ccc4ccccc4c3)CC2)cc1 | 7.5% (inactive) | 93.8
Cn1cc(CN2CCc3ccccc3C2)c2ccccc21 | -6.2% (inactive) | 146
COC(=O)c1cn(NC(=O)c2cccnc2)c(=O)c2ccccc12 | -32.8% (inactive) | 112

SMILES | inhibition of aggregation | nuclei count [%]
Cn1c(C(=O)NCCCN2CCCCCC2)cc2c(=O)n(C)c3ccccc3c21 | -31.5% (inactive) | 76.6
O=C(Nc1nccs1)c1ccc(COc2ccccc2Br)o1 | -27.8% (inactive) | 111
CC(C)Cn1c(CN(Cc2ccccc2)Cc2ccccc2)nc2c1c(=O)n(C)c(=O)n2C | 1.4% (inactive) | 124
Cc1ccc(CCNC(=O)CC2Oc3ccc(C)cc3NC2=O)cc1 (stereo not drawn) | -11.9% (inactive) | 105
COc1cc2c(=O)n(Cc3ccccc3)c(=O)n(CC(=O)NCc3ccco3)c2cc1OC | -3.1% (inactive) | 107
O=C(Nc1ccc(Cl)cn1)c1cccnc1 | 2.7% (inactive) | 107
CCSc1nc2ccccc2n1CC(N)=O | -4% (inactive) | 114
CC1(c2ccc(Cl)cc2)NC(=O)N(CC(=O)NC(=O)NCc2ccco2)C1=O (stereo not drawn) | -25.8% (inactive) | 102
O=C(Nn1cnnc1)C1Cc2ccccc2CN1S(=O)(=O)c1ccc(F)cc1 (stereo not drawn) | 7.4% (inactive) | 95.2
Cc1cc(NCCN2CCCCC2)n2c(nc3ccccc32)c1C#N | -3.2% (inactive) | 61.6
CCCSc1nnc(-c2ccccc2NC(=O)CC)c(=O)[nH]1 | -17.5% (inactive) | 86.8
O=C(NCc1ccco1)c1ccc2c(=O)n(CC3CCCO3)c(=S)[nH]c2c1 (stereo not drawn) | -6.3% (inactive) | 120
C[C@@H]1C[C@H](O)c2cc(Cl)ccc2N1 | 17.5% (inactive) | 97.5
COc1cccc(NC(=O)COC(=O)c2cccnc2)c1 | -3.6% (inactive) | 105
NC(=O)CCS(=O)(=O)CCN1CCCCC1 | 2.7% (inactive) | 89.8
Cn1c(=O)n(CCN2CCOCC2)c(=O)c2c1nc1n2CCN1c1ccccc1 | 27.9% (inactive) | 98.5
COC(=O)CSc1nnc(-c2cccs2)n1-c1ccc(Cl)cc1 | 10.2% (inactive) | 106
COc1ccc(NC(=O)C(C)Oc2ccc(/C(C)=N\O)cc2)cc1 (stereo not drawn) | 13.8% (inactive) | 114
CCOC(=O)c1ccccc1NC(=O)c1cccnc1 | -28.4% (inactive) | 117
